Compounds without any hit were thinned out: in the full panel of roughly 79,000, 15% have a hit. A number with no mark means an inactive call. Active and inactive are the calls of the source. No stated cut-off is given here; in the data, active means growth inhibition above about 70%; inactive means the rest.

The record followed here is PubChem BioAssay (NCI).

Experiment [1] in a line: NCI Yeast Anticancer Drug Screen. Data for the rad50 strain (AID 155).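 Further: 0% = growth of vehicle-only cultures of the same strain.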 Conditions: S. cerevisiae rad50 strain growth inhibition; at 50.0 µM; stronger effect = higher value. The method in brief:
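Cells are treated with compound, grown, and their growth is then scored against vehicle-only cultures of the same repair-deficient yeast strain.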

The nature of experiment [2]: NCI Yeast Anticancer Drug Screen. Data for the mec2-1 strain (AID 157). Conditions: S. cerevisiae mec2-1 strain, at 50.0 µM, stronger effect = higher value. An outline of the steps:
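Using mec2-1 yeast: add compound, measure growth, express inhibition versus vehicle-treated cultures.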

The nature of experiment [3]: NCI Yeast Anticancer Drug Screen. Data for the sgs1 mgt1 strain (AID 161).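 Further: 0% = growth of cultures given vehicle only.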 Conditions: S. cerevisiae sgs1 mgt1 strain, at 50.0 µM, stronger effect = higher value. An outline of the steps:
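This yeast growth screen uses a strain with defined DNA-repair lesions; compound-treated growth is compared with vehicle-treated growth.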

Experiment [4] can be described thus: NCI Yeast Anticancer Drug Screen. Data for the cln2 rad14 strain (AID 165).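 Further: 0% = growth equal to vehicle treated cultures.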 The following applies: S. cerevisiae cln2 rad14 strain, at 50.0 µM, stronger effect = higher value. An outline of the steps:
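Yeast strain cln2 rad14, bearing defects in cell cycle control and DNA repair, serves as the test system; values reflect growth inhibition compared with vehicle.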

Experiment [5] is described as follows: NCI Yeast Anticancer Drug Screen. Data for the bub3 strain (AID 167). The following applies: S. cerevisiae bub3 mutant strain, at 50.0 µM, stronger effect = higher value. The method in brief: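 Part of a panel of yeast mutants defective in DNA damage repair or cell cycle regulation. Each strain is grown with compound, and inhibition is calculated relative to solvent-treated cultures.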

The nature of experiment [6]: NCI Yeast Anticancer Drug Screen. Data for the mlh1 rad18 strain (AID 175). Conditions: S. cerevisiae mlh1 rad18 strain growth inhibition; at 50.0 µM; stronger effect = higher value. The method in brief:
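Steps: expose repair-defective yeast to compound; measure growth; express inhibition against vehicle-treated controls.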

Consider `C[N+]1(C)C2CCC1CC(OC(=O)C(CO)c1ccccc1)C2` (stereo not given), for which the growth inhibition was 18.7% in experiment [1]; -21.6% in experiment [2]; -6% in experiment [3]; -28.4% in experiment [4]; -51.5% in experiment [5]; -5.95% in experiment [6].
On to `CCC1(CCOc2ccccc2)C(=O)NC(=O)NC1=O`, for which the growth inhibition in experiment [1] is -10.9%; in experiment [2] it was -1.45%; in experiment [3], 1.3%; in experiment [4], -6.55%; in experiment [5], 1.6%; in experiment [6], -1.85%.
For `Nc1nc(N)c(N=Nc2ccc([As](=O)(O)O)c(O)c2)c(N)n1`, the growth inhibition in experiment [1] was -4%; in experiment [2], -6.9%; in experiment [3], -36%; in experiment [4], -18.4%; in experiment [5], -43%; in experiment [6] it was -18.1%.
In the case of `COC(=O)COC1CC[CH-]CC1.[Cl-].[Cl-].[Cl-].[Cl-].[Cl-].[Sb+5].c1ccncc1`, the growth inhibition was 20.8% in experiment [1]; 7.8% in experiment [2]; 18.7% in experiment [3]; 17.6% in experiment [4]; 4.75% in experiment [5]; 12.8% in experiment [6].
Regarding `CCOC(=O)/C=C1/C=C(C)CC(C)(C)C1` (tested in a mixture with another compound), the growth inhibition is -0.3% in experiment [1]; -58.7% in experiment [2]; -9.1% in experiment [3]; -40.5% in experiment [4]; 19% in experiment [5]; 1.7% in experiment [6].
In the case of `Clc1cccc(Cl)c1NC1=NCCS1`, the growth inhibition is -11.7% in experiment [1]; -20.8% in experiment [2]; 12.7% in experiment [3]; 6.1% in experiment [4]; -2.25% in experiment [5]; 6.45% in experiment [6].
`C=CCOCN1c2cc(OC)c([C@@]3(C(=O)OC)C[C@@H]4CN(CCc5c3[nH]c3ccccc53)C[C@](O)(CC)C4)cc2[C@@]23CCN4CC=C[C@@](CC)([C@@H](OC(C)=O)[C@](O)(C(=O)OC)[C@H]12)[C@H]43`: the growth inhibition was -21.2% in experiment [1]; -8.75% in experiment [2]; 2.35% in experiment [3]; 0.2% in experiment [4]; -0.05% in experiment [5]; -16.4% in experiment [6].
As for `CCC(C)c1ccc(O)cc1` (stereo not given), the growth inhibition was 3.5% in experiment [1]; -2.9% in experiment [2]; -5.95% in experiment [3]; -16.1% in experiment [4]; -5% in experiment [5]; -4.65% in experiment [6].
Turning to `CC(C)COC(=O)Cc1ccccc1`, the growth inhibition is 23.2% in experiment [1]; 12.6% in experiment [2]; 13.7% in experiment [3]; -30.1% in experiment [4]; -0.55% in experiment [5]; 25.4% in experiment [6].
For the compound `CC(=O)Cc1ccc(C)cc1`, the growth inhibition in experiment [1] was -40.4%; in experiment [2] it was -41.8%; in experiment [3], -29.5%; in experiment [4] it was 7.3%; in experiment [5], -44.5%; in experiment [6], -20.3%.
Regarding `O=[N+]([O-])c1cccc2cccnc12`, the growth inhibition is -11.4% in experiment [1]; -13.8% in experiment [2]; 6.75% in experiment [3]; 4.2% in experiment [4]; 0.4% in experiment [5]; -1.75% in experiment [6].
Consider `COCC(C)OC(=O)Cc1ccccc1` (stereo not given), for which the growth inhibition in experiment [1] was -10.9%; in experiment [2], -8.2%; in experiment [3], -8.6%; in experiment [4] it was -85.6%; in experiment [5], -49.1%; in experiment [6], -31.1%.
On to `CC(C)(C)OP(O)(=S)OC(C)(C)C`, for which the growth inhibition was 14.5% in experiment [1]; 13.2% in experiment [2]; 15.8% in experiment [3]; 15.2% in experiment [4]; 16.1% in experiment [5]; 9.55% in experiment [6].
In the case of `CCCCN(CCCC)CC(O)c1cc(Cl)c(Cl)cc1C` (stereo not given), the growth inhibition in experiment [1] was 10.5%; in experiment [2], -13.2%; in experiment [3], 35.1%; in experiment [4] it was -1.3%; in experiment [5], 27.4%; in experiment [6], 25.3%.
`NC1=C(c2nc(-c3cc4ccccc4oc3=O)cs2)C(c2ccco2)c2c(c3ccccc3oc2=O)O1` (stereo not given): the growth inhibition was -3.15% in experiment [1]; -9.9% in experiment [2]; -21.4% in experiment [3]; -38.8% in experiment [4]; 4.1% in experiment [5]; -14.3% in experiment [6].
As to `CCCC1(C(C)C)C(=O)NC(=S)NC1=O`, the growth inhibition in experiment [1] is 10.7%; in experiment [2], -7.2%; in experiment [3] it was -1.9%; in experiment [4] it was 6.55%; in experiment [5] it was -10.6%; in experiment [6], -24.1%.
Regarding `CN1CCN(c2cc3nsnc3c3nsnc23)CC1`, the growth inhibition in experiment [1] was 0.3%; in experiment [2], -7.3%; in experiment [3], -15.1%; in experiment [4] it was 8.6%; in experiment [5], -12.7%; in experiment [6] it was 18.1%.
In the case of `N.N.N.N.N.O=[N+]([O-])[O-].[Co+3].[O-][Cl+3]([O-])([O-])[O-]`, the growth inhibition in experiment [1] was -13.7%; in experiment [2], 4.6%; in experiment [3], -10.5%; in experiment [4], -3.15%; in experiment [5], -4.45%; in experiment [6], -7.75%.
Regarding `CC(C)(C)[CH2][Sn]([Cl])([CH2]C(C)(C)C)[CH2]C(C)(C)C`, the growth inhibition in experiment [1] is 99% (active); in experiment [2], 99.3% (active); in experiment [3] it was 21.8%; in experiment [4], 99% (active); in experiment [5] it was 99.2% (active); in experiment [6] it was 99% (active).
Consider `CCN1CCC2OCOC2C1` (stereo not given), for which the growth inhibition was 8.5% in experiment [1]; 2.85% in experiment [2]; 2.9% in experiment [3]; 0.5% in experiment [4]; -0.05% in experiment [5]; 33.6% in experiment [6].
